Results filed as inconclusive are left out. Calls of active or inactive are those of the source. The calls were made as follows, unless noted: active = hit-call score of the fitted dose curve at least 0.9, where 1 is the maximum; inactive = score below 0.9.
What was measured:
[1] = CCTE_Padilla_ZF_Score.Living: CCTE's 144 Hour Post-fertilization zebrafish Assay Score for Viability, Padilla Lab (AID 2284410);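 also: larval death at 6 dpf judged by absent heartbeat or coagulation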
Summary of the method: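 Wild-type zebrafish embryos were exposed singly from 6–8 hpf in sealed wells of Hanks' solution at 26C, then rinsed at 5 dpf. At 6 dpf, blinded assessors scored mortality (no heartbeat or coagulation) by stereomicroscopy, fitted against DMSO.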

[2] = CCTE_Padilla_ZF_Score.Tail: CCTE's 144 Hour Post-fertilization zebrafish Assay Score for Tail Malformation, Padilla Lab (AID 2284414)
Summary of the method: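 Wild-type zebrafish embryos, one per well in 200 uL 10% Hanks', dosed at 6-8 hpf, sealed, and kept at 26 C on a 14:10 h light cycle. Chemical was rinsed out at 5 dpf. Blinded brightfield scoring of tail defects followed at 6 dpf.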

[3] = CCTE_Padilla_ZF_Score.Blood_pooling: CCTE's 144 Hour Post-fertilization zebrafish Assay Score for Blood Pooling, Padilla Lab (AID 2284415)
Summary of the method: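 Wild-type outbred zebrafish embryos, one per well in 10% Hanks', exposed from 6–8 hpf in sealed plates at 26C on 14:10 h light:dark, rinsed at 5 dpf. Blinded stereomicroscope scoring of blood pooling at 6 dpf; gain-of-signal versus DMSO.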

[4] = CCTE_Padilla_ZF_Score.Any: CCTE's 144 Hour Post-fertilization zebrafish Assay Score for Any Mortality or Malformation, Padilla Lab (AID 2284416)
Summary of the method: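 Wild-type zebrafish embryos with chorions, one per well in 10% Hanks' from 6–8 hpf, dosed in sealed plates at 26 C, 14:10 h light:dark; rinsed at 5 dpf; blinded scoring at 6 dpf for death or malformation, versus DMSO.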

[5] = system: SRY-box transcription factor 2 (SOX2) Protein Expression, Deisenroth Lab, SOX2 (gene 6657); test: CCTE_Deisenroth_DEVTOX-GLR_Endo_SOX2: CCTE's DevTox GLR-Endo Assay Evaluation of SRY-box transcription factor 2 (SOX2) Protein Expression, Deisenroth Lab (AID 2284412; active = hit-call score of the fitted dose curve at least 0.9, where 1 is the maximum)
Summary of the method: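 RUES2-GLR human pluripotent cells were seeded 24 h, then differentiated 48 h with two chemical exposures 24 h apart. Cells were fixed, nuclei stained and imaged by high-content microscopy. Endpoint is %SOX2+ cells over cell count, minus 0.2% DMSO control; 10-point series 1 nM–200 uM.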

[6] = system: SRY-box transcription factor 17 (SOX17) Protein Expression, Deisenroth Lab, SOX17 (gene 64321); test: CCTE_Deisenroth_DEVTOX-GLR_Endo_SOX17: CCTE's DevTox GLR-Endo Assay Evaluation of SRY-box transcription factor 17 (SOX17) Protein Expression, Deisenroth Lab (AID 2284413)
Summary of the method: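 Seed RUES2-GLR cells 24 h; start endoderm differentiation; dose at 0 and 24 h (1 nM - 200 uM, 10 points); fix at 48 h, stain nuclei, image 5 fields/well; compute SOX17+/total cells vs 0.2% DMSO.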

[7] = system: Brachyury (BRA) Protein Expression, TBXT (gene 6862); test: CCTE_Deisenroth_DEVTOX-GLR_Endo_BRA: CCTE's DevTox GLR-Endo Assay Evaluation of Brachyury (BRA) Protein Expression, Deisenroth Lab (AID 2284417)
Summary of the method: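 Read-out: BRA+ cell count divided by total cell count by high-content imaging (5 fields per well), expressed relative to 0.2% DMSO solvent control. RUES2-GLR cells dosed twice over a 48 h differentiation; concentrations 1 nM - 200 uM.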

[8] = CCTE_Deisenroth_DEVTOX-GLR_Endo_CellCount: Viability Assessment in CCTE's DevTox GLR-Endo Assay, Deisenroth Lab (AID 2284420)
Summary of the method: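 Measured 48 h after dosing: fluorescent nuclei counted by imaging in human RUES2-GLR cells under defined differentiation media, tested at 1 nM - 200 uM. Values are percent cell-count change relative to 0.2% DMSO.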

[9] = system: SRY-box transcription factor 17 (SOX17) Protein Expression, Deisenroth Lab, SOX17 (gene 64321); test: CCTE_Deisenroth_DEVTOX-GLR_Pluri_SOX17: CCTE's DevTox GLR-Pluri Assay Evaluation of SRY-box transcription factor 17 (SOX17) Protein Expression, Deisenroth Lab (AID 2284427; active = hit-call score of the fitted dose curve at least 0.9, where 1 is the maximum)
Summary of the method: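 Using an inducible fluorescent SOX17 reporter in human pluripotent RUES2-GLR cells, compounds (1 nM - 200 uM) were given twice over 48 h differentiation. Percent SOX17+ cells minus DMSO control came from high-content image analysis.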

[10] = system: SRY-box transcription factor 2 (SOX2) Protein Expression, Deisenroth Lab, SOX2 (gene 6657); test: CCTE_Deisenroth_DEVTOX-GLR_Pluri_SOX2: CCTE's DevTox GLR-Pluri Assay Evaluation of SRY-box transcription factor 2 (SOX2) Protein Expression, Deisenroth Lab (AID 2284428)
Summary of the method: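 Percent SOX2+ RUES2-GLR cells, determined by fluorescence microscopy after 48 h and two 24-h-interval chemical exposures spanning 1 nM–200 uM, served as the endpoint. Values are expressed relative to 0.2% DMSO; total cell counts assessed viability.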

[11] = system: Brachyury (BRA) Protein Expression, Deisenroth Lab, TBXT (gene 6862); test: CCTE_Deisenroth_DEVTOX-GLR_Pluri_BRA: CCTE's DevTox GLR-Pluri Assay Evaluation of Brachyury (BRA) Protein Expression, Deisenroth Lab (AID 2284429; active = hit-call score of the fitted dose curve at least 0.9, where 1 is the maximum)
Summary of the method: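 An inducible fluorescent BRA reporter in RUES2-GLR cells tracks mesoderm differentiation. Compounds (10 concentrations, 1 nM - 200 uM) are dosed twice within a 48-h differentiation. The endpoint subtracts the 0.2% DMSO control from percent BRA+ cells.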

[12] = CCTE_Deisenroth_DEVTOX-GLR_Pluri_CellCount: Viability Assessment in CCTE's DevTox GLR-Pluri Assay Evaluation of Total Cell Counts, Deisenroth Lab (AID 2284430)
Summary of the method: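 RUES2-GLR human pluripotent cells, seeded 24 h, then differentiated 48 h with two chemical exposures 24 h apart; 10-point series 1 nM - 200 uM. Fixed, nuclear-stained, imaged (5 fields/well); nuclei count as % change vs 0.2% DMSO.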

Measured: AC50

FC(F)(F)COCC(F)(F)F
inactive: [1] | [2] | [3] | [4]

CS(=O)(=O)OCCCCOS(C)(=O)=O
active: [6] 44.5 µM | [7] 100 µM | [8] 14.4 µM | [9] 45.4 µM | [10] 2.44 µM | [11] 50.7 µM | [12] 20.1 µM
inactive: [5]

From PubChem BioAssay (EPA / NIEHS)
